B1: design_601_c3fd07b4-2f34-4ad8-bd4e-2749faf628eb_821_dldesign_0_cycle1_af2pred (protein)
chain: EAAAAAAAGEEARRLTRKRLERAEEAEKTKSPLQAANAWLAASEFARHAAEALAKNYPSATETIAELRALAEEAEAKAKELL
B2: design_600_24101276-ad9d-4944-b73e-53bb160363ad_2181_dldesign_0_cycle1_af2pred (protein)
chain: MSAAADAQLLLERAEQALAAAEANPELAPAANERIAAAAERLLGPEAAAALRAIAEEHADDPVAAVRAQYEYVAALAEKAEA
B3: design_601_c3fd07b4-2f34-4ad8-bd4e-2749faf628eb_731_dldesign_0_cycle1_af2pred (protein)
chain: AEAKKELTEEVFEALEYRNEIERKDPELGKKARELLRKAFEEGRKLIKADPEEGTKKAAEIVKKVREEIKKLAE
B4: design_601_c3fd07b4-2f34-4ad8-bd4e-2749faf628eb_1384_dldesign_0_cycle1_af2pred (protein)
chain: SKIELLKKAAEYVEEAAKLAKEGGRVSDVIKLLQKAYELAKKAGDEETAKLIKEAAFAVPDPEKAYKLLKEAAERLKEKAKKLE
B5: design_600_24101276-ad9d-4944-b73e-53bb160363ad_2193_dldesign_0_cycle1_af2pred (protein)
chain: SLEKEIEKLAKELKKAKELDPKTAAEELRKIAKEARKVGKEAAKKDKELAKKAAKLAQEAYEAAAEKEQQARLE
B6: design_601_c3fd07b4-2f34-4ad8-bd4e-2749faf628eb_592_dldesign_0_cycle1_af2pred (protein)
chain: SSADILREYRRALQEATKAAAAADPANKEEILKEGAKAREEVVDAFSESDELGKKTAEEQLAKIKARKKAAE
B7: design_601_c3fd07b4-2f34-4ad8-bd4e-2749faf628eb_587_dldesign_0_cycle1_af2pred (protein)
chain: NEEKAKTALSEGNAYYRMALDAVKIGVKKEDVLALIDEAEKYFEKAAELYKDNPEKAKKIKELGKEKTEEARKALEEA
B8: design_601_c3fd07b4-2f34-4ad8-bd4e-2749faf628eb_72_dldesign_0_cycle1_af2pred (protein)
chain: AAAAAAKKAEADATQLDLIAKSTEAIKDKVSPETVADVFAPAAAAYEKAAKLWSGNPAKAAEFKAKAKEMKAKYEKAKKEAE
B9: design_600_24101276-ad9d-4944-b73e-53bb160363ad_1759_dldesign_0_cycle1_af2pred (protein)
chain: GEEASKKAKEDAKLVSEAAKYAKEAGKYAKKIAELKPEKAEEAKKIKEKSAKLLYELADNIEDEEKAKEYLDEIKKLYKEAEELYKEA
B10: design_600_24101276-ad9d-4944-b73e-53bb160363ad_1891_dldesign_0_cycle1_af2pred (protein)
chain: GLEEEKKAVEEQKKKVEETGKKALEMAKSGEKAEEGLESLKKLIEETKEFAKKSKLKALAAEVTQLALEKLSEAKFELSKSKA
B11: design_600_24101276-ad9d-4944-b73e-53bb160363ad_1967_dldesign_0_cycle1_af2pred (protein)
chain: GNKKLAAELLKKSIEYFIEAVKSKKLSTASGYASKSAVYFAKAVYVGTGVPPEVAYKVRLIVLEIGLKAIEKRQEELKKKE
B12: design_601_c3fd07b4-2f34-4ad8-bd4e-2749faf628eb_1417_dldesign_0_cycle1_af2pred (protein)
chain: EEEKLKEAAKRLHEAREKTNEAEQKLKLEGKKNAEELKKELEAAAKVAKAVAEEVKANPEYAKIAETLAKRAEKAAQEA
B13: design_600_24101276-ad9d-4944-b73e-53bb160363ad_2244_dldesign_0_cycle1_af2pred (protein)
chain: MEEEKKKEEKKKELKEKLKELEKKAEEAAKAAKADPAHLPELAAVAQELYQLSAEAEFEGDKETAEKAKEVARKAREVGKAARAA
B14: design_600_24101276-ad9d-4944-b73e-53bb160363ad_2211_dldesign_0_cycle1_af2pred (protein)
chain: SEAYEEAKKEAEAAVKALKELAKEKPEAKEKAEKLIKRVEEELKKAEEGNEEAARIAKGSIEARKLAAESVLKT
B15: design_601_c3fd07b4-2f34-4ad8-bd4e-2749faf628eb_352_dldesign_0_cycle1_af2pred (protein)
chain: AKEDQEASSEMMRYLTKAGKLAKEIGEEEYEKALKEREKVLELSVEDPKKGLEAAKEVLKEYEEKYKKAEEEKKA
B16: design_601_c3fd07b4-2f34-4ad8-bd4e-2749faf628eb_648_dldesign_0_cycle1_af2pred (protein)
chain: GTEEALERVRRGAERARRLLDEARKYGADKEKVDALTKEADEALAAAEENPEKAPEYLKRIAEISAEAAELRAEAFAKK
B17: design_601_c3fd07b4-2f34-4ad8-bd4e-2749faf628eb_877_dldesign_0_cycle1_af2pred (protein)
chain: NEKAKEALKENKEAAELARKLAKEGIAPEEAARLAQKLQETAAVMKMADKVPKETLEEAIKEGKKAAEEVKKLAKA
B18: design_600_24101276-ad9d-4944-b73e-53bb160363ad_1889_dldesign_0_cycle1_af2pred (protein)
chain: MAEKEALIAELKAKAAEAKAKGAAGSAGEQFQWDVIAAGYEKGAEAAKKAKTAEEAKKAAKEAVEKAKRVAEHIKKSEEEAEKRA
B19: design_600_24101276-ad9d-4944-b73e-53bb160363ad_2321_dldesign_0_cycle1_af2pred (protein)
chain: AQKAKNEAESLLTRAEQALEAGVSGDAEQAKKAAEKIEEYAKKAEEIGKKYPEVKEYAEKKAEEIKELAKKAKEAAKKK
B20: design_601_c3fd07b4-2f34-4ad8-bd4e-2749faf628eb_190_dldesign_0_cycle1_af2pred (protein)
chain: SMEGQELKDKAVDALGDAHLLKIKGKEIDPEIVKIAEKAEEAAKKALKLIKEGNLEEAKEELEKAEELVKKAKELLKKKE
B21: design_601_c3fd07b4-2f34-4ad8-bd4e-2749faf628eb_503_dldesign_0_cycle1_af2pred (protein)
chain: AEKAIGNAHAYKNILKSEAEWSKKLPLEERKKRLKELVEEIAKIAAEAGEEVAEKFRKEAEAFAEEALKKQEEE
B22: design_600_24101276-ad9d-4944-b73e-53bb160363ad_2225_dldesign_0_cycle1_af2pred (protein)
chain: MSEGLKEAAKELVEELRETIATKSPEQARGELTLARSSAKSIEKLDPESGKELLAKVEELEKELEAKAAA
B23: design_600_24101276-ad9d-4944-b73e-53bb160363ad_1928_dldesign_0_cycle1_af2pred (protein)
chain: GALEEAKKVIEDARDKLSAVAAKKSPEYAKEVADNLEKVAKGEGVKEHATRAAEVLAEADPENAAELKKYLAEAVQTYLQLRAEAEK
B24: design_600_24101276-ad9d-4944-b73e-53bb160363ad_1965_dldesign_0_cycle1_af2pred (protein)
chain: SEELEKVAKEAKEAAKERIEYAKKAAEANPALAETAKRMIEGAKELAKKVEKYAKEGDLKKAERERLRIESRKEQAKETLKKL
B25: design_601_c3fd07b4-2f34-4ad8-bd4e-2749faf628eb_83_dldesign_0_cycle1_af2pred (protein)
chain: NEEAKKAYEKAKKVIEKVLKLAKENPELAEAEEQAKKALEKAEEGLKKGDVGLTESALTRAEHLLEVAEAKIAA
B26: design_601_c3fd07b4-2f34-4ad8-bd4e-2749faf628eb_334_dldesign_0_cycle1_af2pred (protein)
chain: DPASEEAKKLADKMRTAQRLFKQAGLALKEGKRDVDAVAEGYALAKEADPEFAEALEEALKKSVGEEKGTALIEEAKALAKAKAAA
B27: design_600_24101276-ad9d-4944-b73e-53bb160363ad_1742_dldesign_0_cycle1_af2pred (protein)
chain: MEEKYKKAKELLEKAKEEFKKGNYEKALKLAAESVALGYEALGDEEEAKKAKEKAEEALKNPETLGAVAGELLAEAKGLVHLLEIKIN
B28: design_601_c3fd07b4-2f34-4ad8-bd4e-2749faf628eb_461_dldesign_0_cycle1_af2pred (protein)
chain: SAEEEAKKLLEEVKKAMSAANFAMAEDLEEGEKAWEEAKKKAKELLEKAEKLNKEEAKKVKEAVEKGEKTYKRIKKDHEEAEKRAKER
B29: design_601_c3fd07b4-2f34-4ad8-bd4e-2749faf628eb_475_dldesign_0_cycle1_af2pred (protein)
chain: DEFTEKAKEFAEEVKKKSKELVAKAEAGDAETAKEKRKEAVKLLSEAFSLSVKAKKESKEAYEYMKEAEEIASDAVIKISEIEKKKAA
B30: design_601_c3fd07b4-2f34-4ad8-bd4e-2749faf628eb_1122_dldesign_0_cycle1_af2pred (protein)
chain: MEEEKIRKRQAELLKEEAEKEMAAAKASTDAAEAANLGLFARQLYRSAAKIDKENKEEYLKLAEKAEEETKAIVAAKKAA
B31: design_600_24101276-ad9d-4944-b73e-53bb160363ad_2443_dldesign_0_cycle1_af2pred (protein)
chain: VEEAEKRAKRLKEEAEKAAKELAKEGGEEKAKELLEKAKEAAEKFLEAAKKGDGKAAADYLSEARGYIAELRIEAKKLK
B32: design_600_24101276-ad9d-4944-b73e-53bb160363ad_2022_dldesign_0_cycle1_af2pred (protein)
chain: MKEEAKKLAKEAKEKAKEGAANPAYKKAITLYNEALADFRAAEATGSKEAFEEGKEYFKKAEEEEKKVKEKLEKE
B33: design_600_24101276-ad9d-4944-b73e-53bb160363ad_1809_dldesign_0_cycle1_af2pred (protein)
chain: SMEKEEAVKRREKAIEKGEKAIEEAAKEGIEAAEKAKEVMKELKKEAEKFGKETGPEGEKAAKTIKRIAENTEHGLEAIIRREKE
B34: design_601_c3fd07b4-2f34-4ad8-bd4e-2749faf628eb_257_dldesign_0_cycle1_af2pred (protein)
chain: VELAKEMKKLIAEAARAAKEDPKKAAKLLKEAAKKAKEIGEIAEPAAKLLEEAAKLLEEGPEKAPEAATLLSEARAEANYVIKSLEL
B35: design_600_24101276-ad9d-4944-b73e-53bb160363ad_1872_dldesign_0_cycle1_af2pred (protein)
chain: HSEEELKLLERMREIRKRAKEAVKLLKELGEKELGEKYAKEIADLLYQSIDDPENQEKYVEEAEAKAEELEKLAEEAKKKAEE
B36: design_601_c3fd07b4-2f34-4ad8-bd4e-2749faf628eb_419_dldesign_0_cycle1_af2pred (protein)
chain: GKEELLKKAKKAMEETKKAIKEGKKLIKEGASKEELEKAAEELRKKAKEVRELGKELPELKPEAAKVAQEAYETAAELDVEAKKK
B37: design_600_24101276-ad9d-4944-b73e-53bb160363ad_2105_dldesign_0_cycle1_af2pred (protein)
chain: NMEEAKKLLKETEKAAKKAVEIAGEEAKPAAEKAIKVAEKFLKYGDVEALKDILAATKAYLAKVEAEKAAAA
B38: design_600_24101276-ad9d-4944-b73e-53bb160363ad_2034_dldesign_0_cycle1_af2pred (protein)
chain: DEKVKKAKEEAEKISKEGVELAKKGAENPEKYEEYEKKAKELFDKAMAIAKEVAKENPEGGAKIAEIVHTLRAEAKAVIAKIK

The binders below were run against VTCN1, Q7Z7D3.
Sequence of VTCN1, Q7Z7D3 (Q7Z7D3 whole entry): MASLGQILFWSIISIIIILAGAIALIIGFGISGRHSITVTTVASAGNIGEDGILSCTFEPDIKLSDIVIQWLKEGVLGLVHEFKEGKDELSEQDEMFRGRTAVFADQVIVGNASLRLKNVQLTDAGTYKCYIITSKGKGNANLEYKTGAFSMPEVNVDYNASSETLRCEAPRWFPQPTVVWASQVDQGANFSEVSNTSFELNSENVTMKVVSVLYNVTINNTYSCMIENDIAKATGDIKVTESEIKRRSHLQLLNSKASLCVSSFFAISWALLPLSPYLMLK

Binding in a display sort, active:
B35 binds

Binding in a display sort, inactive:
B1 not found
B2 not found
B3 not found
B4 not found
B5 not found
B6 not found
B7 not found
B8 not found
B9 not found
B10 not found
B11 not found
B12 not found
B13 not found
B14 not found
B15 not found
B16 not found
B17 not found
B18 not found
B19 not found
B20 not found
B21 not found
B22 not found
B23 not found
B24 not found
B25 not found
B26 not found
B27 not found
B28 not found
B29 not found
B30 not found
B31 not found
B32 not found
B33 not found
B34 not found
B36 not found
B37 not found
B38 not found

— paper PMC13494018
